TRHR ag – TRH receptor (human) agonism; TRHR cells, calcium flux fluo-8, FDSS agonist mode; P34981; activation, % at 2 µM; 0.18% of 360,000 active; AID 493084
Target sequence (P34981 whole entry, looked up): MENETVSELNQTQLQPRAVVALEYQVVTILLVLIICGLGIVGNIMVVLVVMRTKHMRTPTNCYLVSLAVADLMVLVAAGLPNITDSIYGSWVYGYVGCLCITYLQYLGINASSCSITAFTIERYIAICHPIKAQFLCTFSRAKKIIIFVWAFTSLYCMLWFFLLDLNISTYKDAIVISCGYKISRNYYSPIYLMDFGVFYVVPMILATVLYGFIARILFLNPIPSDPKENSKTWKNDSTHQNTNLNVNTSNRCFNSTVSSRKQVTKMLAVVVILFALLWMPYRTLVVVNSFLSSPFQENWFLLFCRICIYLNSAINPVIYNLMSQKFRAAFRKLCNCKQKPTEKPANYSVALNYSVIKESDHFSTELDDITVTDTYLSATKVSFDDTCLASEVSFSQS
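Steps: seed TRHR cells overnight; add fluo-8 no-wash Ca dye, RT 30 min–1.5 h; record 10 s baseline; pin-transfer compounds; monitor fluorescence 1 cycle/s for the agonist window. Calcium increases flag candidate agonists.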
D1 antagonist – antagonists of human D1 dopamine receptor; activity change, negative = inhibition, % at 10 µM; HEK293 TREx D1 cells, calcium flux, dopamine EC80; hits give low values; P21728; 3.2% of 360,000 active; in the data active = activity change below about -30%
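Calcium flux readout: force-coupled, inducible Hek293 Trex D1 line, cells induced overnight at 30 C with tetracycline, dye-loaded 30–90 min at RT. Antagonism scored against EC80 dopamine challenge given 180 s after compound.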
TRHR enhancer – allosterically enhances the human TRH receptor; TRHR cells, fluo-8 calcium fluorescence, EC20 TRH enhancement; enhancement, % at 2 µM; 0.66% of 360,000 active; AID 493056; in the data active = enhancement above about 30%
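Enhancer read-out: after compound pinning and an initial kinetic agonist-mode read, an EC20 of TRH (10 nM final) was injected and fluo-8 calcium signal (Ex 480/Em 530) followed at 1 s/cycle for 100 cycles in TRHR-expressing cells.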
D1 agonist – activates the human D1 dopamine receptor. P21728. HEK293 T-REx D1 cells, calcium flux, agonist mode. activation, % at 2 µM. 1% of 360,000 active. AID 504660
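Agonism was scored from calcium flux recorded over 180 s (1 read/s) after pintool compound addition, following a 10-cycle baseline. Cells were inducible force-coupled HEK293 TREx D1, plated overnight at 30 C and loaded with no-wash calcium dye.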
D1 potentiator – potentiators of human D1 dopamine receptor; potentiation, % at 10 µM; HEK293 TREx D1 cells, calcium flux, dopamine EC20 potentiation; 0.036% of 360,000 active; in the data active = potentiation above about 30%
Of the large screens only hits and unclear results are named; the others gave an inactive call; ! = a repeat was not active. The list is not random: actives were taken first. Their share in the collection is about 4.7%. Cut-off read from the data, not from the text of the source, unless noted: active = activation above about 30%; inactive = the rest.

O=C(CN(Cc1ccc(Cl)cc1)C(=O)c1csnn1)NCc1ccccc1	none (no result: D1 potentiator)
Cc1cc(C)cc(NC(=O)CCC(=O)N2CCSc3ccccc32)c1	D1 antagonist -58!
O=C(COC(=O)C1CCCN1C(=O)c1cccs1)c1ccccc1 (stereo unspecified)	none
Cc1cccc(-c2ccc3ncnc(NCc4cccs4)c3c2)c1	D1 antagonist -46.0!
Cc1cccc(OCCCCn2c(CO)nc3ccccc32)c1	D1 antagonist -38
COc1ccc(Nc2ccc(OC)cc2)cc1	none
CC(=O)c1cccc(NC(=O)c2sc(-n3nc(C)c(Cc4ccccc4)c3C)nc2C)c1	none
CC1CCN(c2ncnc3c2c(-c2ccccc2)cn3-c2ccc(Br)cc2)CC1	none
COc1cc(C2C(C(C)=O)=C(O)C(=O)N2Cc2ccccc2)ccc1O (stereo unspecified)	D1 antagonist -31.6
COc1ccc(S(=O)(=O)Nc2cccc(-c3ccc(N4CCOCC4)nn3)c2)cc1F	D1 antagonist -37
O=C(N/N=C/c1ccc(-c2ccc([N+](=O)[O-])cc2)o1)c1cccnc1	D1 antagonist -42
CC(=O)Nc1ccc(S(=O)(=O)Oc2ccc(C(=S)N3CCC(O)CC3)cc2)cc1	none
COC(=O)c1cc2n(n1)CCN(Cc1ccccc1Cl)C2=O	TRHR enhancer 32
COc1ccc(N(C(=O)/C=C\C(=O)Nc2ccc(Cl)cc2)C(C(=O)NCc2ccco2)c2ccc(C)cc2)cc1 (stereo unspecified)	none
O=C(O)CCn1ccc2cc(S(=O)(=O)N3CCCCC3)ccc21	none
Cc1ccccc1OCCC(=O)Nc1ccc(S(=O)(=O)N(C)C2CCN(C)CC2)cc1	D1 antagonist -66, D1 agonist 55
Clc1cccc2c1Sc1ccccc1CC2N1CCNCC1 (stereo unspecified)	D1 antagonist -78, D1 agonist 57
Cc1ccc(-c2csc3nc[nH]c(=O)c23)cc1C	none
COc1cc(OC)cc(C(=O)Nc2ccc(N3CCOCC3)cc2N2CCOCC2)c1	D1 antagonist -52
COc1ccc(CNC(C)CCc2ccccc2)cc1 (stereo unspecified)	none
Cc1cc(NC(=O)COC(=O)CCCOc2ccc(Cl)cc2C)no1	D1 antagonist -30.1
Cc1ccccc1Nc1sc(C(=O)c2ccc3c(c2)OCO3)c(N)c1S(=O)(=O)c1ccccc1	none
Cc1ccc(C)c(-n2nnc(C(=O)Nc3ccc(Br)cc3)c2C)c1	none
S=c1sc2c(Cl)ncnc2n1-c1ccccc1	D1 antagonist -44.1
Cc1nc(C)c(-c2ccc(SCC(=O)Nc3cccc(Cl)c3)nn2)s1	none
COc1cccc(NC(=O)C2CCN(c3nnc(-n4c(C)ccc4C)s3)CC2)c1	none
CN1CCN(CC(=O)N2CCn3c4c(c5cc(C6CCCCC6)ccc53)CCCC42)CC1 (stereo unspecified)	D1 antagonist -37.9
O=C(O)c1ccc(Cn2ccc3ccccc32)o1	D1 antagonist -36.3
CCOC(=O)N1CCN(C(=O)CSc2nc3c([nH]c4ccccc43)c(=O)n2CC)CC1	D1 antagonist -36
CCc1cc2c(cc3c(=O)n(CC(=O)NC4CCCCC4)ncn32)s1	TRHR enhancer 44
CCCCn1c(C(C)NC(=O)c2ccccc2)nc2ccccc21 (stereo unspecified)	none
COc1cc(/C=C(\C#N)c2nc3ccccc3[nH]2)cc(OC)c1O	TRHR ag 65, D1 agonist 109
CCCc1cc(=O)[nH]c(SCc2nc(-c3ccc(OCC)cc3)no2)n1	none
NC(=O)c1ccc(Oc2ccc(Cl)c3ccccc23)c([N+](=O)[O-])c1	TRHR enhancer 31
Cc1[nH]c(C)c(S(=O)(=O)NCc2ccc(Cl)cc2)c1C(=O)N1CCCC1	D1 potentiator 32.8
O=C(/C=C/c1ccco1)Nc1ccc(-c2nc3ccccc3[nH]2)cc1	none
O=C1c2cccnc2C(Nc2ccccc2Br)N1Cc1ccco1 (stereo unspecified)	D1 antagonist -53.4
Cc1ccc2oc3c(c(=O)c2c1)C(c1cccc(O)c1)N(Cc1ccccc1Cl)C3=O (stereo unspecified)	D1 antagonist -55
Cc1ccc(CC(=O)Nc2nccs2)cc1C	TRHR enhancer 32.4
CC1=C(C(=O)OC(C)C)C(c2cccs2)C(C(=O)OC(C)C)=C(C)N1	D1 antagonist -32
CCCCN(C)CCNC(=O)c1ccc2c(c1)NC(=O)CN2	none
O=C(CCNS(=O)(=O)c1ccc(Cl)cc1)N1CCOCC1	D1 antagonist -32
Cc1ccccc1-n1c(Cn2c(=O)sc3ccccc32)nnc1SCC(=O)N1CCOCC1	D1 antagonist -37.8 (no result: D1 potentiator)
Cc1cccc(OCC(=O)Nc2cc(Cl)ccc2-n2cncn2)c1C	none
Fc1ccc(CSc2ncnc3c2oc2ccccc23)cc1	none
O=C(O)Cc1ccc(NC(=O)COc2ccc3ccccc3c2)cc1	none
CCOC(=O)c1ccc(-n2nc(C)cc2C)cc1	none
COC(=O)c1ccccc1NC(=O)c1nc(S(=O)(=O)Cc2ccccc2)ncc1Cl	none
Cc1cc(SCC(=O)OCC(=O)NC(C)c2ccccc2)c(C)cc1Br (stereo unspecified)	D1 antagonist -41
Cc1cccc(-c2nc(C)c(CCNC(=O)C(=O)Nc3ccc(C)c(C)c3)s2)c1	none
Cc1c(Cl)cccc1NC(=O)c1ccc2c(c1)CCCN2S(C)(=O)=O	none
O=S(=O)(c1ccc(-c2ccccc2)cc1)N1CCCCC1	D1 antagonist -35
O=C(O)c1ccc(CNCc2cc(Cl)ccc2O)cc1	none (no result: D1 antagonist)
CC(=O)NC(Cc1ccc(F)c(F)c1)C(=O)NC1CCN(S(=O)(=O)c2ccc(C)cc2)CC1 (stereo unspecified)	none
O=C(Nc1ccccc1N1CCCC1)c1ccc(Cl)cc1Cl	D1 antagonist -33
COCCNCc1ccccc1	none
Cc1nc2nc(C)c(NS(=O)(=O)c3cccs3)c(=O)n2[nH]1	none
COc1cc2c(c(OC)c1OC)-c1c(cc3c(c1O)OCO3)C[C@@H](C)[C@@H](C)C2	none
CCc1cccc(NC(=O)Cn2c(=O)n(-c3ccccc3C)c(=O)c3c2c2cc(C)ccc2n3C)c1	none
COc1ccc(Nc2c3ccccc3nc3ccccc23)cc1	D1 antagonist -95.5
O=C(Nc1nnc(SCc2ccccc2)s1)C1=COCCO1	none
CC(=O)OCC1(C)CN(c2ccccc2)N(C(C)=O)C1=O (stereo unspecified)	none
COc1ccc(OCC(=O)NCc2ccc3c(c2)CCN3C(=O)c2cccc(C)c2)cc1	none
